Results from PubChem BioAssay (NCATS).
Inconclusive results are not listed. Values without a mark were called inactive. Calls of active or inactive are those of the source. The call rests on the fitted dose curve; tested in HEK293 reporter line.

Experiment: qHTS for Inhibitors of the Functional Ribonucleoprotein Complex (vRNP) of Lassa (LASV) Arenavirus: Viability assay - alamar blue signal for LASV Primary Screen (AID 1347083)
Conditions: cell viability, alamar blue fluorescence (LASV minigenome counter-screen); series mostly up to 57.5 µM; activity change, negative = reduced viability: at the top concentration
Further: nearly all actives have a fitted effect of over 80% in size.
On the % scale 0 is the no-effect control and ±100 the full control effect; potency means the concentration at half of the fitted maximal effect.

SMILES | activity change, negative = reduced viability | Potency
Cn1cc(C2=C(c3ccc(Cl)cc3Cl)C(=O)NC2=O)c2ccccc21 | -17.4% | –
Nn1nnc2ccccc21 | 6.42% | –
C[C@@]1(C2CCCC2)Cc2cc(OCC(=O)O)c(Cl)c(Cl)c2C1=O | -22.4% | –
CCc1ccc(/C=C2/SC(=S)NC2=O)cc1 | -1.98% | –
N#CNC(=NCCCCCCOc1ccc(Cl)cc1)Nc1ccncc1 | – | 0.0097 µM (active)
O=C1c2c(O)cc(O)cc2OC(c2ccc(O)c(O)c2)C1O (stereo unspecified) | 1.86% | –
NC/C=C\C(=O)O | -2.37% | –
CN1CCc2c(c3ccccc3n2Cc2ccc(C(=O)NO)cc2)C1 | – | 21.7 µM (active)
CCN(CC)CCCCNc1ncc2c(n1)N(C)C(=O)N(c1c(Cl)c(OC)cc(OC)c1Cl)C2 | – | 34.3 µM (active)
CCCCOP(=O)(O)OCCCC | 0.554% [at 115 µM] | –

Experiment: qHTS for Inhibitors of the Functional Ribonucleoprotein Complex (vRNP) of Lymphocytic Choriomeningitis Arenaviruses (LCMV): Viability assay - alamar blue signal for LCMV Primary Screen (AID 1347085)
Conditions: alamar blue viability counter-screen, LCMV vRNP screen cells; series mostly up to 57.5 µM; activity change, negative = lower viability: at the top concentration

SMILES | activity change, negative = lower viability | Potency
CC1(C)CCC[C@@]2(C)C1CC[C@@](C)(O)[C@@H]2CC[C@@](C)(O)C1CO1 (stereo partly specified) | -20.9% | –
C[C@]12CC[C@H]3C(=CCc4cc(O)ccc43)[C@@H]1CCC2=O | -5.77% [at 115 µM] | –
C[C@]12CC[C@@H]3c4ccc(O)cc4CC[C@H]3[C@H]1C[C@@H](O)[C@H]2O | – | 9.68 µM (active)
COc1ccc(-c2cc(=O)c3c(OC)c(OC)c(OC)c(OC)c3o2)cc1 | -0.057% | –
CC(=O)O[C@@]12CO[C@H]1C[C@H](O)[C@@]1(C)C(=O)[C@H](O)C3=C(C)[C@@H](OC(=O)C(O)[C@@H](NC(=O)OC(C)(C)C)c4ccccc4)C[C@@](O)([C@@H](OC(=O)c4ccccc4)[C@@H]21)C3(C)C (stereo partly specified) | -90.3% | –
O=C1NC(=O)C(=Cc2ccc(-c3ccc(F)cc3O)o2)S1 | 15.5% | –
